Shiga inhibitor = blocks Shiga toxin action in Vero cells; AID 2315; 290,000 tested, 9.2% active; Vero cells, Shiga toxin protein synthesis inhibition reporter; inhibition, % at 38.7 µM; in the data active = inhibition mostly above about 28%, no sharp cut-off; inactive = mostly below about 43%; also: 0% is about no effect
NS1 inh = blocks influenza NS1 protein function | Potency, µM (doses to about 46.1 µM), inactives show at the highest dose activity, positive = more growth | 270,000 tested, 0.4% active | AID 2326; calls by dose curve; also: potency is read from the fitted curve at half-maximal effect; actives are rising curves; nearly all actives have a fitted effect of over 50% in size
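OD600 was taken as the measure of yeast growth restored by compound in an NS1-expressing S. cerevisiae strain. Cells had been washed out of glucose medium and diluted 1:100 into galactose -URA medium, pH 6.0.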
CHX counter-1 = counter-screen hit for Shiga toxin inhibitors, cycloheximide; 300,000 tested, 12% active; max response, %; AID 2314; cell reporter, cycloheximide protein synthesis inhibition counterscreen; in the data active = max response mostly above about 13%, no sharp cut-off; inactive = mostly below about 14%; also: read at 38.3 µM for the half of the compounds with a filed dose; 0% is about no effect
Pf growth 96h = P. falciparum growth inhibition at 96 hours; P. falciparum luciferase reporter growth, 96 h; Potency, µM (top dose mostly 28.7 µM), for the others: at the highest dose activity change, negative = inhibition, usual class: inhibitors; 320,000 tested, 6.9% active; AID 504834; also: potency is read from the fitted curve at half-maximal effect; % is scaled to controls: 0 for no effect and ±100 for the full control effect
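96 h incubation, 37 C, 5% CO2, of luciferase-reporter P. falciparum-infected RBCs (2% hematocrit, 0.05% parasitemia final) with test compounds; endpoint luminescence.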
Pf growth 48h = P. falciparum growth inhibition at 48 hours (one generation) | P. falciparum luciferase growth in erythrocytes, 48 h | Potency, µM (titrated, usually from 28.7 µM), for inactives: top-dose activity change, negative = inhibition, actives largely listed as inhibitors | 310,000 tested, 5.9% active; also: potency is read from the fitted curve at half-maximal effect; % is scaled to controls: 0 for no effect and ±100 for the full control effect
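Luminescence readout; reporter = integrated firefly luciferase in P. falciparum. RBC culture at 2% hematocrit, 0.1% parasitemia final, 37 C/5% CO2; decreased signal taken as growth inhibition.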
Sm TGR block = inhibitors of Schistosoma mansoni thioredoxin glutathione reductase. AID 485364. purified TGR, DTNB reduction, TNB absorbance 405 nm. 360,000 tested, 3% active. Q962Y6. Potency, µM (top dose mostly 114 µM), inactives show top-dose activity change, negative = inhibition, actives largely listed as inhibitors; also: potency is read from the fitted curve at half-maximal effect; % is scaled to controls: 0 for no effect and ±100 for the full control effect; nearly all actives have a fitted effect of over 60% in size
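Kinetic colorimetric format: TGR-catalysed, NADPH-driven DTNB reduction monitored via TNB absorbance. Enzyme dispensed at 20 nM; compound exposure 15 min at room temperature before reaction start.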
CHX counter-2 = protein synthesis counter-screen activity for Shiga toxin hits. shares compounds with Shiga inhibitor. Cycloheximide counterscreen, protein synthesis reporter, Shiga toxin assay. Potency, µM (series often up to 38.3 µM), for the others: top-dose activity (activation), usual class: activators. 510 tested, 3% active; calls by dose curve; also: potency is read from the fitted curve at half-maximal effect; 0% is about no effect
* = called active by the depositor; u = inconclusive; x = no result given; ! = not active in a repeat. An excerpt weighted towards active compounds, which were near 21% of everything screened. Unless noted, calls follow the shape of the dose curve; as a rule, active = well fitted curve in the direction sought with a large enough effect; inconclusive = small, poorly fitted or top-dose-only effect, or another doubt; inactive = no such curve, though single readings can be large; an effect the other way counts as inactive or inconclusive.

SMILES | Shiga inhibitor | NS1 inh | CHX counter-1 | Pf growth 96h | Pf growth 48h | Sm TGR block | CHX counter-2
Cc1ccc(S(=O)(=O)N2CCC(C(=O)N[C@@H](Cc3ccccc3)C(=O)O)CC2)cc1 | 34.0* | 1.3% | 4.6 | -16.9% | 13.5% | 79.4µM* | 0.1%
CCOC(=O)CSC1=C(C#N)C(c2ccccc2C)C2=C(CCCC2=O)N1 (centres undefined) | 3.9 | -0.6% | -1.4 | x | -26.6% | -27.7% | x
Cc1cccc(-n2c(=O)c3c4c(sc3n3c(C)nnc23)CCCC4)c1 | x | x | x | x | x | 4.7% | x
COc1cc(C(C)=O)ccc1OCCCOc1cccc2cccnc12 | 48.1* | -43.5% | 1.8 | -9.1% | -7.8% | 1.6% | u
COc1ccc(N(CC(=O)Nc2ccc(Cl)cc2)S(=O)(=O)c2c(C)n[nH]c2C)cc1 | 23.9* | 4.9% | -2.3 | -26.6% | u | -0.1% | 3.5%
COc1ccc(N2CCN(Cc3csc(C)c3-c3ccc(C)cc3)CC2)cc1 | 39.8* | -3.1% | -3.1 | 0.0% | 10.4µM* | -18.3% | -2.5%
CSc1ccc(/C=C/C(=O)N2CCN(c3ccccn3)CC2)cc1 | 32.5* | -2.8% | 11.8 | 4.1% | 29.8% | 2.9% | -2.2%
O=C(Cc1ccc(NC(=O)N2CCCCc3ccccc32)cc1)NCc1ccccc1 | x | x | x | x | x | -3.1% | x
COc1ccc(NC(=O)COC(=O)COc2cccc3c2OC(C)(C)C3)cc1 | x | x | x | 1.9% | -15.3% | 2.0% | x
Cc1cccc(NC(=O)CCN2C(=O)c3ccccc3S2(=O)=O)c1C | 16.9* | 5.4% | -1.4 | -0.2% | 50.2% | -0.9% | 3.5%
CSc1cccc(NC(=O)C(=O)NCc2ccccc2)c1 | 5.3 | 3.9% | -0.6 | 7.8% | 31.6% | 6.2% | x
COc1ccc(S(=O)(=O)N2CCOCC2)cc1NC(=O)C1COc2ccccc2O1 (centres undefined) | x | x | x | 5.5% | 3.5% | -0.8% | x
CCOc1ccc(N2CC(C(=O)NCCc3ccccc3)CC2=O)cc1 (centres undefined) | 21.3 | 0.4% | -3.4 | u | 8.9% | -24.2% | x
Cc1cc(NC(=O)c2ccccc2)ccc1NC(=O)c1ccccc1Cl | x | 8.2% | 1.6 | -5.8% | 0.9% | 9.8% | x
O=C(Nc1ccc(/C=C/c2nc3ccccc3o2)cc1)c1ccc(F)cc1 | 36.7* | 25.6% | 9.3 | u | u | 0.0% | 2.25µM*
O=C1c2ccc(Oc3cccc([N+](=O)[O-])c3)cc2C(=O)N1c1ccccn1 | 20.8 | x | 21.8 | 7.3% | 44.8% | 0.0% | x
Cn1nc(-c2ccccc2)c(CN2CCN(c3ncccn3)CC2)c1Cl | 1.8 | -9.0% | 2.3 | u | u | 0.5% | x
COc1ccc(Br)cc1CN1CCN(C(=O)c2ccco2)CC1 | -5.2 | -0.5% | 0.4 | -14.6% | u | -15.4% | x
Cc1c(C(=O)Nc2ccc(Nc3ccccc3)cc2)cccc1[N+](=O)[O-] | 3.0 | -23.3% | 6.3 | u | -17.1% | 3.6% | x
Cc1ccc(NC(=O)COC(=O)c2ccc([N+](=O)[O-])s2)c(C)c1 | -14.3 | -3.3% | -1.2 | 17.5% | 4.6% | -1.3% | x
COc1cccc(CNC(=O)c2ccc(C)c(NC3=NC4CS(=O)(=O)CC4S3)c2)c1 (centres undefined) | 11.1* | -2.8% | -1.2 | 0.9% | -12.0% | -16.1% | 2.9%
O=C(c1ccc([N+](=O)[O-])cc1)N1CCc2ccccc2C1 | 26.3* | -15.4% | 1.2 | -28.1% | -9.6% | -2.2% | 1.4%
O=C(/C=C/c1ccc(S(=O)(=O)NCc2ccco2)cc1)N1CCN(c2ccccc2)CC1 | 66.2* | x | 4.2 | 3.7µM* | u | -27.0% | 4.6%
O=C1C=C(c2ccc(F)cc2OCc2ccccc2)C[C@@H](c2ccc(Cl)cc2)C1 | x | x | x | 30.8% | u | 4.2% | x
CCNc1c(NC(=O)c2cccs2)c(=O)oc2ccccc12 | 30.3* | -4.7% | 2.2 | -2.8% | 8.9% | -0.2% | 1.3%
O=C(COC(=O)c1cncc(Br)c1)Nc1nc(-c2ccc(F)cc2)cs1 | 26.8* | 2.2% | 8.3 | 42.7% | 58.1% | 0.4% | u
Cc1ccc(O)c([C@H](CCN(C(C)C)C(C)C)c2ccccc2)c1 | 48.4*! | 15.2% | -0.5 | -5.7% | 1.69µM* | 8.1% | -2.0%

Screening data (PubChem BioAssay)
